Results on 9 compounds are retold here after PubChem BioAssay (NCATS).

Results filed as inconclusive are left out. A number with no mark means an inactive call. Calls of active or inactive are those of the source. Calls come from the whole dose curve; as a rule, active = well fitted curve in the direction sought with a large enough effect; inconclusive = small, poorly fitted or top-dose-only effect, or another doubt; inactive = no such curve, though single readings can be large; an effect the other way counts as inactive or inconclusive.

Assay [1] concerns the target ATP-dependent 6-phosphofructokinase (Trypanosoma brucei brucei) (UniProt O15648). Kind of assay: qHTS Assay to Find Inhibitors of T. brucei phosphofructokinase: hit validation (AID 492961).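 Note: luminescence reports ADP formed as PFK phosphorylates fructose-6-phosphate with ATP; % is set by controls: 0 for no effect and ±100 for the full control effect.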 The gist of the method:
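Measures ADP output of PFK (1.25 nM) at 0.1 mM ATP, 0.5 mM F6P, pH 8.0 TEA buffer with 5 mM MgCl2. No-enzyme wells define full inhibition; uninhibited enzyme wells define zero.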
For orientation: In qHTS, concentration-response curves come from the screen itself.

Assay [2] can be described thus: qHTS profiling for inhibitors of Plasmodium falciparum proliferation (AID 504749).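 For activity, negative = inhibition: 0% = DMSO vehicle and full inhibition = artemisinin control.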 For all read-outs here: nearly all actives have a fitted effect of over 60% in size. Note: potency is the fitted concentration of half-maximal effect. To be noted: P. falciparum in erythrocytes, SYBR Green DNA, 72 h; for activity, negative = inhibition: at 28.7 µM (top of the series). The gist of the method: (§1)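 In a 72 h erythrocytic culture (37 C, humidified, 5% CO2) at 2.5% hematocrit and 0.3% starting parasitemia, compounds were tested; SYBR Green I in detergent lysis buffer stained parasite DNA overnight.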

The test system of the next assay is 3D7. The description is as above. As to conditions: P. falciparum in erythrocytes, SYBR Green DNA, 72 h; series mostly up to 28.7 µM. The method, boiled down:
as §1

The next assay concerns 7G8. The assay is described as above. As to conditions: P. falciparum in erythrocytes, SYBR Green DNA, 72 h; series mostly up to 28.7 µM. The method, boiled down:
as §1

Another assay has as its system AS120. Described as above. As to conditions: P. falciparum in erythrocytes, SYBR Green DNA, 72 h; series mostly up to 28.7 µM. The gist of the method:
as §1

A further assay concerns ATS189. Described as above. To be noted: P. falciparum in erythrocytes, SYBR Green DNA, 72 h; series mostly up to 28.7 µM. The method, boiled down: as §1
The subject of another assay is CP185. The description is as above. To be noted: P. falciparum in erythrocytes, SYBR Green DNA, 72 h; series mostly up to 28.7 µM. The gist of the method: as §1
In the next assay the test system is CP191. The description is as above. As to conditions: P. falciparum in erythrocytes, SYBR Green DNA, 72 h; series mostly up to 28.7 µM. The gist of the method:
as §1

The next assay has as its system CP192. The assay is described as above. As to conditions: P. falciparum in erythrocytes, SYBR Green DNA, 72 h; series mostly up to 28.7 µM. The method, boiled down:
as §1

Another assay relates to CP194. Described as above. As to conditions: P. falciparum in erythrocytes, SYBR Green DNA, 72 h; series mostly up to 28.7 µM. The gist of the method:
as §1

The next assay relates to CP201. The assay is described as above. To be noted: P. falciparum in erythrocytes, SYBR Green DNA, 72 h; series mostly up to 28.7 µM. The method, boiled down: as §1
The test system of a further assay is CP203. Described as above. To be noted: P. falciparum in erythrocytes, SYBR Green DNA, 72 h; series mostly up to 28.7 µM. The method, boiled down:
as §1

For the next assay, the system named is CP247. The assay is described as above. To be noted: P. falciparum in erythrocytes, SYBR Green DNA, 72 h; series mostly up to 28.7 µM. The method, boiled down:
as §1

The test system of the next assay is CP286. The description is as above. As to conditions: P. falciparum in erythrocytes, SYBR Green DNA, 72 h; series mostly up to 28.7 µM. The method, boiled down:
as §1

The next assay relates to CP291. The description is as above. As to conditions: P. falciparum in erythrocytes, SYBR Green DNA, 72 h; series mostly up to 28.7 µM. The gist of the method: as §1
The test system of a further assay is CP305. The description is as above. To be noted: P. falciparum in erythrocytes, SYBR Green DNA, 72 h; series mostly up to 28.7 µM. The gist of the method: as §1
The next assay deals with HB3. Described as above. To be noted: P. falciparum in erythrocytes, SYBR Green DNA, 72 h; series mostly up to 28.7 µM. The method, boiled down: as §1
In another assay the test system is P94_40. Described as above. To be noted: P. falciparum in erythrocytes, SYBR Green DNA, 72 h; series mostly up to 28.7 µM. The gist of the method:
as §1

The next assay has as its system PC49. The description is as above. As to conditions: P. falciparum in erythrocytes, SYBR Green DNA, 72 h; series mostly up to 28.7 µM. The method, boiled down:
as §1

Chain of ATP-dependent 6-phosphofructokinase (Trypanosoma brucei brucei) (O15648 whole entry, looked up): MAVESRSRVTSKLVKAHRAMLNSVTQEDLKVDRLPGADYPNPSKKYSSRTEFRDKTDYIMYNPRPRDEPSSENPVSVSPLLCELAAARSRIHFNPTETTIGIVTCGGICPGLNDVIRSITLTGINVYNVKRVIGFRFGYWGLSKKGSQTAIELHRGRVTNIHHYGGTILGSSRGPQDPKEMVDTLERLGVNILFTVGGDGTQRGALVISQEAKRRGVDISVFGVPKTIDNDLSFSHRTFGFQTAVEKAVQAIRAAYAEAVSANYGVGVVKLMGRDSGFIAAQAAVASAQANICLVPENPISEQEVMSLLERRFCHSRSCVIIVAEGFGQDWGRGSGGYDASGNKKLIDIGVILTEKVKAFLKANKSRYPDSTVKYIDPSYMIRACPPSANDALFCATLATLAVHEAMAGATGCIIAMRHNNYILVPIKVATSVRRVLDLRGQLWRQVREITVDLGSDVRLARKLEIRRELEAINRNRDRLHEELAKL

As for `COc1cccc2c1C(=O)c1c(O)c3c(c(O)c1C2=O)C[C@@](O)(C(=O)CO)C[C@@H]3OC1CC(N)C(O)C(C)O1` (stereo not given in full), the Potency result in [1] is “inactive”. Besides, the Potency in assay [2] (parasite line A) is 2000 nM (active); in assay [2] (parasite line B), 3160 nM (active); in the assay with 3D7 it was 1000 nM (active); in the assay with 7G8 it was 316 nM (active); in the assay on AS120, 2240 nM (active); in the assay with ATS189, 2510 nM (active). For the same compound, the Potency was 2240 nM (active) in the assay on CP185; 2240 nM (active) with CP191; 1900 nM (active) with CP192; 4780 nM (active) in the assay on CP194; 3790 nM (active) in the assay with CP201; 4780 nM (active) in the assay on CP203. For the same compound, the Potency in the assay on CP247 is 2240 nM (active); in the assay with CP286, 398 nM (active); in the assay on CP291 it was 3380 nM (active); in the assay with CP305 it was 3380 nM (active); with HB3 it was 2000 nM (active); with P94_40, 2000 nM (active). For the same compound, the Potency in the assay on PC49 was 5620 nM (active).
Turning to `CC1(C)C2CC[C@]1(C)[C@@H](O)C2`, the Potency result (in [1]; in the assay on 3D7; in the assay on 7G8; with AS120; in the assay on ATS189; with CP185) was “inactive” each time. The Potency result in the assay on CP191, in the assay on CP192, with CP194, in the assay with CP201, in the assay with CP203 and in the assay on CP247 was “inactive” throughout. In addition, the Potency result in the assay with CP286, in the assay with CP291, in the assay with CP305, in the assay with HB3, in the assay on P94_40 and with PC49 was “inactive” throughout. The activity, negative = inhibition in assay [2] (parasite line A) was 6.51%; in assay [2] (parasite line B), 12%.
`O=C(O)CC(O)CC(O)/C=C/c1c(C2CC2)nc2ccccc2c1-c1ccc(F)cc1` (stereo not given): the Potency result (in assay [1]; with 3D7; in the assay with 7G8; in the assay with AS120; in the assay with ATS189; in the assay with CP185) was “inactive” throughout. Besides, the Potency entry in the assay on CP191, in the assay on CP192, in the assay with CP194, with CP201, in the assay with CP203 and in the assay with CP247 was “inactive” each time. The Potency entry in the assay on CP286, with CP291, in the assay on CP305, in the assay with HB3, in the assay with P94_40 and with PC49 was “inactive” each time. For the same compound, the activity, negative = inhibition in assay [2] (parasite line A) is 5.32%; in assay [2] (parasite line B) it was -2.35%.
With `CCCCN1CC(O)C(O)C(O)C1CO` (stereo not given), the Potency result (in [1]; in the assay with 3D7; in the assay on 7G8; in the assay with AS120; in the assay with ATS189; in the assay on CP185) was “inactive” each time. Also, the Potency result in the assay with CP191, in the assay on CP192, in the assay with CP194, with CP201, in the assay with CP203 and in the assay on CP247 was “inactive” throughout. For the same compound, the Potency result in the assay on CP286, with CP291, in the assay on CP305, in the assay on HB3, with P94_40 and in the assay on PC49 was “inactive” in each case. The activity, negative = inhibition in assay [2] (parasite line A) was 0.477%; in [2] (parasite line B), 1.06%.
`CNC1C(O)C(OC2C(N)CC(N)C(OC3OC(CN)=CCC3N)C2O)OCC1(C)O` (stereo not given): the Potency result (in assay [1]; with 3D7; in the assay on 7G8; in the assay on AS120; in the assay with ATS189; in the assay with CP185) was “inactive” each time. Further, the Potency result with CP191, in the assay with CP192, in the assay on CP194, in the assay on CP201, with CP203 and with CP247 was “inactive” in each case. Moreover, the Potency result in the assay on CP286, in the assay on CP291, in the assay on CP305, with HB3, in the assay with P94_40 and in the assay with PC49 was “inactive” each time. Further, the activity, negative = inhibition in assay [2] (parasite line A) was 16.7%; in assay [2] (parasite line B), -10.7%.
On to `CCN1CCN(C(=O)NC(C(=O)NC2C(=O)N3C(C(=O)O)=C(CSc4nnnn4C)CSC23)c2ccc(O)cc2)C(=O)C1=O` (stereo not given), for which the Potency result (in [1]; with 3D7; in the assay with 7G8; in the assay on AS120; with ATS189; in the assay with CP185) was “inactive” in each case. Moreover, the Potency result in the assay on CP191, in the assay on CP192, with CP194, in the assay with CP201, with CP203 and with CP247 was “inactive” each time. For the same compound, the Potency entry with CP286, in the assay on CP291, with CP305, in the assay on HB3, with P94_40 and with PC49 was “inactive” in each case. In addition, the activity, negative = inhibition in assay [2] (parasite line A) was 1.12%; in assay [2] (parasite line B) it was -9.29%.
As for `CCN(CC)C(=O)Nc1ccc(OC[C@H](O)CNC(C)(C)C)c(C(C)=O)c1`, the Potency entry (in [1]; with 3D7; in the assay on 7G8; with AS120; in the assay on ATS189; with CP185) was “inactive” each time. For the same compound, the Potency result in the assay with CP191, in the assay on CP192, in the assay on CP194, in the assay with CP201, with CP203 and in the assay with CP247 was “inactive” each time. Besides, the Potency result with CP286, with CP291, with CP305, with HB3, in the assay on P94_40 and in the assay on PC49 was “inactive” in each case. In addition, the activity, negative = inhibition in assay [2] (parasite line A) was 5.16%; in assay [2] (parasite line B), -3.7%.
For the compound `CCCCCCCCCCCCCCCC(=O)OCC(COP(=O)(O)OCC[N+](C)(C)C)OC(=O)CCCCCCCCCCCCCCC` (stereo not given), the Potency entry (in assay [1]; in the assay with 3D7; with 7G8; in the assay on AS120; with ATS189; in the assay with CP185) was “inactive” throughout. The Potency result with CP191, with CP192, in the assay on CP194, with CP201, in the assay on CP203 and with CP247 was “inactive” in each case. The Potency result with CP286, with CP291, with CP305, in the assay with HB3, in the assay on P94_40 and in the assay with PC49 was “inactive” each time. Moreover, the activity, negative = inhibition in assay [2] (parasite line A) is -4.13%; in [2] (parasite line B) it was 3.84%.
Turning to `O=[N+]([O-])O[C@H]1CO[C@H]2[C@@H]1OC[C@H]2O`, the Potency result (in assay [1]; in the assay with 3D7; in the assay with 7G8; in the assay with AS120; in the assay on ATS189; with CP185) was “inactive” in each case. The Potency result in the assay on CP191, in the assay on CP192, in the assay on CP194, in the assay with CP201, in the assay on CP203 and with CP247 was “inactive” in each case. In addition, the Potency entry in the assay on CP286, in the assay on CP291, in the assay with CP305, in the assay with HB3, in the assay on P94_40 and in the assay on PC49 was “inactive” each time. Also, the figures for the activity, negative = inhibition in assay [2] (parasite line A) and in assay [2] (parasite line B) were 14.3% and -1.17%, respectively.
